Reference: ChEMBL document CHEMBL2218924, “A broad activity screen in support of a chemogenomic map for kinase signalling research and drug discovery” (Biochem J, 2013)

Experiments:
[1] = target: Ribosomal protein S6 kinase beta-1 (Homo sapiens) (UniProt P23443); details: at 1 µM
[2] = target: Ribosomal protein S6 kinase beta-1 (Homo sapiens) (UniProt P23443); details: at 10 µM
[3] = target: Serine/threonine-protein kinase Nek6 (Homo sapiens) (UniProt Q9HC98); details: at 1 µM
[4] = target: Serine/threonine-protein kinase Nek6 (Homo sapiens) (UniProt Q9HC98); details: at 10 µM
[5] = target: Serine/threonine-protein kinase Nek7 (Homo sapiens) (UniProt Q8TDX7); details: at 1 µM
[6] = target: Serine/threonine-protein kinase Nek7 (Homo sapiens) (UniProt Q8TDX7); details: at 10 µM
[7] = target: T1, Serine/threonine-protein kinase NLK (Homo sapiens) (UniProt Q9UBE8); details: at 1 µM
T1 sequence (whole entry): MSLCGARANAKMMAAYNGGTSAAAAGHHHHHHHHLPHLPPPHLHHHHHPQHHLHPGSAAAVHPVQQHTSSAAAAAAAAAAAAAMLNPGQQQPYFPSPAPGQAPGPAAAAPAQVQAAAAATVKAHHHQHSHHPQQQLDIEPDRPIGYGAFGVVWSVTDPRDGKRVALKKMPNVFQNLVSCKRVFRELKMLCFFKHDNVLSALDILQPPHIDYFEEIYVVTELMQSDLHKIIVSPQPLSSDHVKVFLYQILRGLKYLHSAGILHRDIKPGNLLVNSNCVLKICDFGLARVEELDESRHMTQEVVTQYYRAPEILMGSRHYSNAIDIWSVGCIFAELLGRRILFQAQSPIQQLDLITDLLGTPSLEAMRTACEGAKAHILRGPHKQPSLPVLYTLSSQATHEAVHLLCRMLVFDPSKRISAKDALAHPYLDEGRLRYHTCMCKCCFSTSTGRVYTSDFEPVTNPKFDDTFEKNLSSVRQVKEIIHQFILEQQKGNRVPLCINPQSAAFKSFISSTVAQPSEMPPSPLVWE

[8] = target: T1, Serine/threonine-protein kinase NLK (Homo sapiens); details: at 10 µM
[9] = target: Serine/threonine-protein kinase PAK 2 (Homo sapiens) (UniProt Q13177); details: at 1 µM
[10] = target: Serine/threonine-protein kinase PAK 2 (Homo sapiens) (UniProt Q13177); details: at 10 µM
[11] = target: Serine/threonine-protein kinase PAK 4 (Homo sapiens) (UniProt O96013); details: at 1 µM
[12] = target: Serine/threonine-protein kinase PAK 4 (Homo sapiens) (UniProt O96013); details: at 10 µM
[13] = target: Serine/threonine-protein kinase PAK 5 (Homo sapiens) (UniProt Q9P286); details: at 1 µM
[14] = target: Serine/threonine-protein kinase PAK 5 (Homo sapiens) (UniProt Q9P286); details: at 10 µM
[15] = target: Serine/threonine-protein kinase PAK 6 (Homo sapiens) (UniProt Q9NQU5); details: at 1 µM
[16] = target: Serine/threonine-protein kinase PAK 6 (Homo sapiens) (UniProt Q9NQU5); details: at 10 µM
[17] = target: PAS domain-containing serine/threonine-protein kinase (Homo sapiens) (UniProt Q96RG2); details: at 10 µM
[18] = target: Activated CDC42 kinase 1 (Homo sapiens) (UniProt Q07912); details: at 1 µM
[19] = target: Activated CDC42 kinase 1 (Homo sapiens) (UniProt Q07912); details: at 10 µM
[20] = target: ALK tyrosine kinase receptor (Homo sapiens) (UniProt Q9UM73); details: at 1 µM
Chain of ALK tyrosine kinase receptor (Homo sapiens) (Q9UM73 19-1620 limits assumed): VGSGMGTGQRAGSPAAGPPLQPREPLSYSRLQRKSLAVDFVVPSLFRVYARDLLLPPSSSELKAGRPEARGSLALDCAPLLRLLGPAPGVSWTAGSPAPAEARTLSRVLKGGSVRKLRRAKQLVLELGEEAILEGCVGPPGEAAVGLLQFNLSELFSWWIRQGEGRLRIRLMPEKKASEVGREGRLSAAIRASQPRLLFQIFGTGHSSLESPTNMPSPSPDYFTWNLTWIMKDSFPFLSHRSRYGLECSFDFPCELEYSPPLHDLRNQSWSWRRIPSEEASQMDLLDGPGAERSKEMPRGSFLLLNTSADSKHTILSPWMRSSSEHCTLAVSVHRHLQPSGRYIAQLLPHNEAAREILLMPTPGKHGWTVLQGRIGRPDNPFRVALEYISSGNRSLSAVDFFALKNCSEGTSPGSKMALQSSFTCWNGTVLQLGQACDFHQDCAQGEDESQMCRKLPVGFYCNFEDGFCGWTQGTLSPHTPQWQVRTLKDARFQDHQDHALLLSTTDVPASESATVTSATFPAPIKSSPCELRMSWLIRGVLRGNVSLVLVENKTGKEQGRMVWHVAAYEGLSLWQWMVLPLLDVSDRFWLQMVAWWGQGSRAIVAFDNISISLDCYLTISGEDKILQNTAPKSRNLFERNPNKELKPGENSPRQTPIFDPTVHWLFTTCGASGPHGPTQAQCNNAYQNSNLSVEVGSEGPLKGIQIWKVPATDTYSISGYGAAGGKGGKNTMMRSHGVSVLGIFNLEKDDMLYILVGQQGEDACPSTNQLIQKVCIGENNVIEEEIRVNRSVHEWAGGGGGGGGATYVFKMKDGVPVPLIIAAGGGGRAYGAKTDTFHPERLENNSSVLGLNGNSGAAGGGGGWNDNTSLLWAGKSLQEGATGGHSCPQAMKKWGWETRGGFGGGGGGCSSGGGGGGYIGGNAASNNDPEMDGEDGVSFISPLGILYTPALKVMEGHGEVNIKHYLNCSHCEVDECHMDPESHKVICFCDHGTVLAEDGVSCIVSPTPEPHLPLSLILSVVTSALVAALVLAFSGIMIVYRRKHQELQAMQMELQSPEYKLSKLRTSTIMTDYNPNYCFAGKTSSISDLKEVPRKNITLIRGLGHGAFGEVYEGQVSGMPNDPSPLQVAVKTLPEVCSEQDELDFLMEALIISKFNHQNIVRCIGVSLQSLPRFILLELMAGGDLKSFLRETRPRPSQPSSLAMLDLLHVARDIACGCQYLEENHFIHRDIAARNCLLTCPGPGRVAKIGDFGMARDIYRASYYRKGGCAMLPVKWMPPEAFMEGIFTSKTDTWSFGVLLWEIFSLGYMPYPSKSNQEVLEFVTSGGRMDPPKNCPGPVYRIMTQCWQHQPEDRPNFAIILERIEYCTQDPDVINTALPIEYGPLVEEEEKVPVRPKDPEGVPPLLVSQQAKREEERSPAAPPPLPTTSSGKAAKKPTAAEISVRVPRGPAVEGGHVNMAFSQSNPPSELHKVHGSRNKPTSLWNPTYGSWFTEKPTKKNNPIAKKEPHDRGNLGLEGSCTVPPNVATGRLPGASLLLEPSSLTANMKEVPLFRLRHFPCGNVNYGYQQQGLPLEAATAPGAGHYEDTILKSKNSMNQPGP

Chain of Serine/threonine-protein kinase PAK 2 (Homo sapiens) (Q13177 whole entry): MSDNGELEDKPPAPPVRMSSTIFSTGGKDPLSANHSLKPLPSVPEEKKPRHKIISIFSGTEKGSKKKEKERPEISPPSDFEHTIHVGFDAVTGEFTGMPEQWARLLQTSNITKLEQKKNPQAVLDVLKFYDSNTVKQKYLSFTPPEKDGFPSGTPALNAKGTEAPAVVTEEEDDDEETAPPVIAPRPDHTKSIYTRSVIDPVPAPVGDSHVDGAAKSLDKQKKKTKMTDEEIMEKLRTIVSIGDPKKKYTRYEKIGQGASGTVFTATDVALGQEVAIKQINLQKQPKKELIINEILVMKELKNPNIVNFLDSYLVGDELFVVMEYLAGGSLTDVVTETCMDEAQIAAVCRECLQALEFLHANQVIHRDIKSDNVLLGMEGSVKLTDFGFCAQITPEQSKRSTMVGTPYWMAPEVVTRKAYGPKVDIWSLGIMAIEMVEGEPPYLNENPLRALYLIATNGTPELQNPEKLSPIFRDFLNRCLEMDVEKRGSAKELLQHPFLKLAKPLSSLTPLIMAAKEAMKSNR
Chain of Serine/threonine-protein kinase Nek6 (Homo sapiens) (Q9HC98 whole entry): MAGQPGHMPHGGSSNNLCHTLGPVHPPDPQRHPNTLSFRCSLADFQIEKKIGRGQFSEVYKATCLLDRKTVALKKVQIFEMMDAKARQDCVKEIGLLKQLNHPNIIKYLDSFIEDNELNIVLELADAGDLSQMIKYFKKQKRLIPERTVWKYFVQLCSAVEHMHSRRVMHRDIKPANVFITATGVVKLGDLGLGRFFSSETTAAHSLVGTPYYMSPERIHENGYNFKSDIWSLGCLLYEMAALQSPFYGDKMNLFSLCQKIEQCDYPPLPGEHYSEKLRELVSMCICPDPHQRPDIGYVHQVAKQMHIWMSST
Chain of Activated CDC42 kinase 1 (Homo sapiens) (Q07912 whole entry, looked up): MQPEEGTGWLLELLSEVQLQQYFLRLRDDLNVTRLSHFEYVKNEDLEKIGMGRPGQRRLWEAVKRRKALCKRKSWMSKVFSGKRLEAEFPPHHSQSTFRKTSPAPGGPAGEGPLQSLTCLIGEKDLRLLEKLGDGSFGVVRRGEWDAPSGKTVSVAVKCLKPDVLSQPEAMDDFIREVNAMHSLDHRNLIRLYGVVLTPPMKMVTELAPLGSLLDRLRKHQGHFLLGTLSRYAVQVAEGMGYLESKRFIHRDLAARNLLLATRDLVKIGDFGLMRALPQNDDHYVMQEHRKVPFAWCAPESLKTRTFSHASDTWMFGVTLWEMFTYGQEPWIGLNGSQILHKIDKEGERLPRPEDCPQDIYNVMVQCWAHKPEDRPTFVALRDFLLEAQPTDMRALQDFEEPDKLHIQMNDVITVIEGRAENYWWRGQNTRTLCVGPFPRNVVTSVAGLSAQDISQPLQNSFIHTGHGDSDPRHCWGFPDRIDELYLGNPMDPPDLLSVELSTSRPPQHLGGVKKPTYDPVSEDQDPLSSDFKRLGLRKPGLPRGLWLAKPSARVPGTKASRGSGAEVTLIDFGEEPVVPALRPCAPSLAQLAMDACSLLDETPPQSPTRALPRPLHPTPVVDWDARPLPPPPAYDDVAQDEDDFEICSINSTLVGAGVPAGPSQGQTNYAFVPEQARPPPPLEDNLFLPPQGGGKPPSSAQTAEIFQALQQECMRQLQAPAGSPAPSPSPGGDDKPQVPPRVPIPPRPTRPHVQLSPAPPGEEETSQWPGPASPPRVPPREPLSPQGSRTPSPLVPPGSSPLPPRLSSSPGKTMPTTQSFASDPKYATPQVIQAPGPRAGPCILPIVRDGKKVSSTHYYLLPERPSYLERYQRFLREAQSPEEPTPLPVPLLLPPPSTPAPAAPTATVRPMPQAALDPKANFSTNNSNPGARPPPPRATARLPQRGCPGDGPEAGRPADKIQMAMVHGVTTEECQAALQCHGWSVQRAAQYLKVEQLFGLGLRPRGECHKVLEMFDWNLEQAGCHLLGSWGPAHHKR
Chain of Ribosomal protein S6 kinase beta-1 (Homo sapiens) (P23443 whole entry, looked up): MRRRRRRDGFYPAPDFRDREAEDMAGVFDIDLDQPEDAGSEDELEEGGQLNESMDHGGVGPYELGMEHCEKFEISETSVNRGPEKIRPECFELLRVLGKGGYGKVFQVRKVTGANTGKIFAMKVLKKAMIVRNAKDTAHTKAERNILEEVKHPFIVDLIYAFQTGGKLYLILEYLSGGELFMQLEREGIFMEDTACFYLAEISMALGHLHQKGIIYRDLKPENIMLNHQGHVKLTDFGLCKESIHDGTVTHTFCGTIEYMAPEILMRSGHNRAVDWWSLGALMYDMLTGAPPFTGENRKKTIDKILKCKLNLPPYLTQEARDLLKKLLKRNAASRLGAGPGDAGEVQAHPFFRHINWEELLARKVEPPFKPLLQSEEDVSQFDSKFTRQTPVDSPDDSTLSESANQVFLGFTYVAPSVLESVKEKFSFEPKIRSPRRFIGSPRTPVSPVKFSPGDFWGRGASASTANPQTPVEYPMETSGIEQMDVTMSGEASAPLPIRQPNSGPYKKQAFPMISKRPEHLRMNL
Chain of Serine/threonine-protein kinase Nek7 (Homo sapiens) (Q8TDX7 whole entry, looked up): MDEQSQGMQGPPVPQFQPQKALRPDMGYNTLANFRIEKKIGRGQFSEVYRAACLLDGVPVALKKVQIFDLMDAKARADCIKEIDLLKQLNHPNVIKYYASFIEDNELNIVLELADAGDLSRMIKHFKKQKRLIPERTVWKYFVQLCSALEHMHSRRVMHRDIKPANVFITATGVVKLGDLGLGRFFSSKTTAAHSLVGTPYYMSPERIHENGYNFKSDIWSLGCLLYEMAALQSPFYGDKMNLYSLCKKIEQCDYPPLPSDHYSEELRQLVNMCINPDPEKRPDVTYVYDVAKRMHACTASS
Chain of Serine/threonine-protein kinase PAK 6 (Homo sapiens) (Q9NQU5 whole entry, looked up, the tested form may be a part): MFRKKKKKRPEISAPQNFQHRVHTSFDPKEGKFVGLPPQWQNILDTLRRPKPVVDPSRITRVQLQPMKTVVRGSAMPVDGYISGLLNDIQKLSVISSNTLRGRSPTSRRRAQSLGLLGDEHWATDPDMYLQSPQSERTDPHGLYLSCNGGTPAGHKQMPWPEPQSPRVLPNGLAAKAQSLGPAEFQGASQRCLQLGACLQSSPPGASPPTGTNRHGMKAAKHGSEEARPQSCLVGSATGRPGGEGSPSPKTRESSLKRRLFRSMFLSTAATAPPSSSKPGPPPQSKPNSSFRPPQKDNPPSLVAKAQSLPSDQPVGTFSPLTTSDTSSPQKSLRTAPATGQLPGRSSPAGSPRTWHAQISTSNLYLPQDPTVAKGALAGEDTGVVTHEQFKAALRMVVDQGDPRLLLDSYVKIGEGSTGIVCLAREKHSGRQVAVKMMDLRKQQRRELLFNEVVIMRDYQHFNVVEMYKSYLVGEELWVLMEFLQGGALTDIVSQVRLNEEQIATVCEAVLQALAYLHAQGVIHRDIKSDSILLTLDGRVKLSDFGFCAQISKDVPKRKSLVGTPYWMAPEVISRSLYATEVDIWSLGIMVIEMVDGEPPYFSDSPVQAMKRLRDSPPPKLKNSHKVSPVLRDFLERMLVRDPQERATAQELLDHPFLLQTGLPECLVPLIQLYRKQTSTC

Compound	residual activity [1] [%]	residual activity [2] [%]	residual activity [3]	residual activity [4] [%]	residual activity [5]	residual activity [6]	residual activity [7] [%]	residual activity [8] [%]	residual activity [9] [%]	residual activity [10] [%]	residual activity [11] [%]	residual activity [12] [%]	residual activity [13] [%]	residual activity [14] [%]	residual activity [15] [%]	residual activity [16] [%]	residual activity [17] [%]	residual activity [18] [%]	residual activity [19] [%]	residual activity [20] [%]
O=C(Nc1cccc(Nc2nccc(Nc3cccc(C(F)(F)F)c3)n2)c1)C1CC1	83	62	107% (inactive)	105	103% (inactive)	104% (inactive)	95	39	116	58	80	34	97	107	90	52	47	25	5	69
Oc1n[nH]c2nnc(-c3c(-c4ccccc4)nn4ccccc34)cc12	106	96	103% (inactive)	110	100% (inactive)	96% (inactive)	90	86	94	99	95	92	101	101	98	98	104	29	14	92
N#C/C(=C(\N)Sc1ccc(N)cc1)c1ccccc1C(F)(F)F	68	56	113% (inactive)	112	101% (inactive)	90% (inactive)	87	95	99	98	101	94	90	89	96	96	105	50	43	65
Oc1ccc(-c2nc(-c3ccc(F)cc3)c(-c3ccncc3)[nH]2)cc1	72	25	105% (inactive)	110	114% (inactive)	103% (inactive)	49	13	95	85	107	96	99	85	88	84	34	81	27	83
COc1cc2ncnc(Nc3ccc(Oc4ccccc4)cc3)c2cc1OC	92	88	97% (inactive)	118	97% (inactive)	112% (inactive)	96	82	98	87	94	80	108	136	98	124	131	28	9	54
O=C1NC(=O)/C(=C\c2ccc3nccnc3c2)S1	68	50	91% (inactive)	96	100% (inactive)	106% (inactive)	89	55	102	75	95	86	86	99	92	94	11	84	66	49
O=C(O)c1ccc2c3c1cccc3c(=O)n1c3ccccc3nc21	89	46	109% (inactive)	101	114% (inactive)	108% (inactive)	107	72	101	95	100	98	100	96	91	85	98	94	75	70
COc1ccc(S(=O)(=O)N(CCO)c2ccccc2CN(C)C/C=C/c2ccc(Cl)cc2)cc1	97	78	110% (inactive)	115	106% (inactive)	93% (inactive)	93	92	97	86	94	93	100	77	105	64	87	68	60	68
CO[C@@H]1[C@H](N(C)C(=O)c2ccccc2)C[C@H]2O[C@]1(C)n1c3ccccc3c3c4c(c5c6ccccc6n2c5c31)C(=O)NC4	4	1	93% (inactive)	92	91% (inactive)	82% (inactive)	90	73	72	50	64	43	52	48	49	26	0	11	-1	32
CC(C)n1cnc2c(NCc3ccccc3)nc(NCCCO)nc21	105	100	107% (inactive)	115	101% (inactive)	95% (inactive)	95	86	106	100	97	80	108	96	95	72	98	76	58	87
Cn1nc2c3c(cccc31)C(=O)c1ccccc1-2	70	62	108% (inactive)	104	107% (inactive)	86% (inactive)	–	87	102	98	97	87	86	–	108	–	95	61	31	72
Nc1n[nH]c2nnc(-c3c(-c4ccccc4)nn4ccccc34)cc12	112	100	107% (inactive)	98	106% (inactive)	106% (inactive)	–	74	98	87	94	90	112	90	93	99	114	61	29	77
Nc1cccc(-c2cc3c(Oc4cccc(O)c4)ncnc3[nH]2)c1	71	49	–	–	–	–	79	33	105	70	63	19	87	31	86	48	101	10	-1	42
CCN(CC)CCCCN1c2ccccc2Oc2ccc(Cl)cc21	79	90	106% (inactive)	113	116% (inactive)	115% (inactive)	113	96	117	120	107	97	100	90	104	109	13	113	81	92
Nc1nc(Nc2ccc(S(N)(=O)=O)cc2)nn1C(=S)Nc1c(F)cccc1F	14	11	89% (inactive)	44	–	–	17	3	47	7	6	0	9	1	14	4	89	9	0	16
O=C1Nc2ccc(Br)cc2/C1=C\c1cc2c([nH]1)CCCC2	84	51	104% (inactive)	102	101% (inactive)	102% (inactive)	97	97	113	100	84	77	–	105	–	–	98	54	50	76
CC(=O)c1ccc(N2CCOCC2)cc1O	55	46	–	–	98% (inactive)	–	97	83	104	97	100	90	97	91	95	107	88	94	73	80
COc1cc2ncnc(N3CCN(C(=O)Nc4ccc(Oc5ccccc5)cc4)CC3)c2cc1OC	–	–	91% (inactive)	126	97% (inactive)	113% (inactive)	88	89	110	86	94	84	91	122	112	–	–	68	54	73
COc1ccc(OC)c2c(=S)c3ccccc3[nH]c12	115	86	97% (inactive)	91	103% (inactive)	97% (inactive)	85	76	90	73	95	90	115	101	95	80	102	83	57	79
CO[C@H]1C[C@@H]2CC[C@@H](C)[C@@](O)(O2)C(=O)C(=O)N2CCCC[C@H]2C(=O)O[C@H]([C@H](C)C[C@@H]2CC[C@@H](O)[C@H](OC)C2)CC(=O)[C@H](C)/C=C(\C)[C@@H](O)[C@@H](OC)C(=O)[C@H](C)C[C@H](C)/C=C/C=C/C=C/1C	92	147	97% (inactive)	118	97% (inactive)	115% (inactive)	101	91	101	95	89	88	97	109	106	136	–	82	63	82
CC[n+]1c(/C=C/N(C)c2ccccc2)n(-c2ccccc2)c2ccc(-c3nc4ccccc4s3)cc21	130	71	108% (inactive)	88	117% (inactive)	138% (inactive)	–	89	109	81	103	100	104	119	102	96	43	110	77	88
Cc1cccc(-c2[nH]c(C(C)(C)C)nc2-c2ccc3c(c2)OCO3)n1	93	65	90% (inactive)	107	94% (inactive)	95% (inactive)	94	87	103	91	97	88	87	102	–	–	–	90	67	82
Cc1nc(-c2ccccc2)c(-c2ccncc2)o1	83	56	105% (inactive)	–	107% (inactive)	106% (inactive)	103	48	102	101	100	104	106	95	109	90	91	74	64	100
CCN(CC)C(=O)c1ccc(Nc2nc(OCC3CCCCC3)c3nc[nH]c3n2)cc1	58	17	–	95	98% (inactive)	82% (inactive)	–	–	–	–	18	2	43	3	58	23	–	5	1	65
Cc1cc(Nc2nc(-c3ccccc3)nc3ccccc23)n[nH]1	46	10	105% (inactive)	105	105% (inactive)	–	–	–	–	45	9	2	21	3	47	7	121	13	0	70
CCC(=O)Nc1ccc2ncnc(Nc3cccc(Br)c3)c2c1	111	127	79% (inactive)	110	89% (inactive)	114% (inactive)	91	64	110	84	99	86	97	98	107	93	36	70	36	81
